Assays:
Test in all cases: log2 ratio of Biotin-Ahx-Ub-VS probe labelling (fragment/DMSO); higher = less target engagement (more negative = stronger competition), active = hit call of the paper (q ≤ 0.05, log2 ratio ≤ -1)
Settings in all cases: compound concentration: 200 uM; treatment time: 3 h
USP34 = USP34 (UniProt Q70CQ2)
Summary of the method: (§1)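 Fragment (200 µM) or vehicle was incubated for 3 h with triplicate HEK293T lysate samples of 495 µg, which were then treated with Biotin-Ahx-Ub-VS at 0.5 µM final for 1 h. Labelled DUBs were enriched on NeutrAvidin, digested with LysC and trypsin, and analysed by diaPASEF LC-MS/MS. Values are average log2 fragment/vehicle ratios from an unpaired t-test on global-median-normalised Spectronaut label-free quantities, using proteins with ≥2 unique peptides.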

USP36 = molecular target: T1, USP36 (UniProt Q9P275)
T1 sequence (whole entry): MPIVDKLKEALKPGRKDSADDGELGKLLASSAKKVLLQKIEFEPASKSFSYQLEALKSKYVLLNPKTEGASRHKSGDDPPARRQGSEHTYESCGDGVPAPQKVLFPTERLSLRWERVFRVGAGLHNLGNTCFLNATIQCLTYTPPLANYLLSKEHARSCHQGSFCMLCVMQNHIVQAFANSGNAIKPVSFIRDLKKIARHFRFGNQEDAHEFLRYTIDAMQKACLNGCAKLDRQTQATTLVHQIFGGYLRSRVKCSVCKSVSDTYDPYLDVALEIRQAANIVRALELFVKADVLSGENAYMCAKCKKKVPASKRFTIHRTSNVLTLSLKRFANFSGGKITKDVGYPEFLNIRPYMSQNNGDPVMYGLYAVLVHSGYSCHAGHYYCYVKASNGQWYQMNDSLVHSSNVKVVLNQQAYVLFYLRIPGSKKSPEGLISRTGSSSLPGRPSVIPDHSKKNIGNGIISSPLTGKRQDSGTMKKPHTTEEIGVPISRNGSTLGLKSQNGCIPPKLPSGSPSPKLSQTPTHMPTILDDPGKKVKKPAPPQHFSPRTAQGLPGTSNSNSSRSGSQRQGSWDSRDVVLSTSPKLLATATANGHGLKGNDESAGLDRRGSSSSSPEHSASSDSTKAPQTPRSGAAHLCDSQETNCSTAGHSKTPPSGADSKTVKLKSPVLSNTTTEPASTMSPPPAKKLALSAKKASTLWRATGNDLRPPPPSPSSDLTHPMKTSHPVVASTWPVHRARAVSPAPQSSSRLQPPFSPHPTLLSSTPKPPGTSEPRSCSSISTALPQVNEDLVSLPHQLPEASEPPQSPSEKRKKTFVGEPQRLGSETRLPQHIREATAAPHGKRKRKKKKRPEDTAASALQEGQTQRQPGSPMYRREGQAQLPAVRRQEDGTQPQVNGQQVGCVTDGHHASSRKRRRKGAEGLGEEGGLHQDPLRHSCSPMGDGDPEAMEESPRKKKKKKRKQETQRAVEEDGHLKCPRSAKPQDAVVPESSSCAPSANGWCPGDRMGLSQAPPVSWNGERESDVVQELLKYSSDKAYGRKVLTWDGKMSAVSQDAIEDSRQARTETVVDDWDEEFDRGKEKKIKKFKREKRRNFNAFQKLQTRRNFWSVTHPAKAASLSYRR
Summary of the method: as §1

USP38 = molecular target: T2, USP38 (UniProt Q8NB14)
T2 sequence (whole entry): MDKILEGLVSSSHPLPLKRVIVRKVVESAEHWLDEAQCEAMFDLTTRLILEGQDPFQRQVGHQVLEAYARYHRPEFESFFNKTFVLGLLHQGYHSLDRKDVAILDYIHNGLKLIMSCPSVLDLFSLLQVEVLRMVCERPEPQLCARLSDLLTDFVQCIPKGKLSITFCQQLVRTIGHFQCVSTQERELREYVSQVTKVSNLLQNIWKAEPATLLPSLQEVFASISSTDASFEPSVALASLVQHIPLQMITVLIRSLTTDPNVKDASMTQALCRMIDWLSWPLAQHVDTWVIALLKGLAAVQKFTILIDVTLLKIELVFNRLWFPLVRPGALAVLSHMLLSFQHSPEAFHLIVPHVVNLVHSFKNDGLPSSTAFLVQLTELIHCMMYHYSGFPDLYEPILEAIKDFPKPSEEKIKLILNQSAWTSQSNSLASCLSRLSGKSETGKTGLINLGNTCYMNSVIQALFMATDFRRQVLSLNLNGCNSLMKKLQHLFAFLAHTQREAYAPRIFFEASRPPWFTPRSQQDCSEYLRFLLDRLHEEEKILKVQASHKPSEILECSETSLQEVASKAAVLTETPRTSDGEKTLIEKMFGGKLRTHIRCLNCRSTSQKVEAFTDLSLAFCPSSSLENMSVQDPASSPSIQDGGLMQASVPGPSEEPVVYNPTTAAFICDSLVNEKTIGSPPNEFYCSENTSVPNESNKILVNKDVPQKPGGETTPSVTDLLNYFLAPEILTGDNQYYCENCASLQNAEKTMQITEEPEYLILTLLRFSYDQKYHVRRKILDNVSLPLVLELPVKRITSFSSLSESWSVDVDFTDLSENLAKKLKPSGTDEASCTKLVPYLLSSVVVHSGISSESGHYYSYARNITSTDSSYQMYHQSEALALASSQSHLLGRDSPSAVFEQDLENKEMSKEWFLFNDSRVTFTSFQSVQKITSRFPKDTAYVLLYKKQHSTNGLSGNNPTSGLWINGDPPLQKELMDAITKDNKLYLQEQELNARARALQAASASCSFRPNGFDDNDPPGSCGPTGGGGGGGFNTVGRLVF
Summary of the method: as §1

USP39 = molecular target: T3, USP39 (UniProt Q53GS9)
T3 sequence (whole entry): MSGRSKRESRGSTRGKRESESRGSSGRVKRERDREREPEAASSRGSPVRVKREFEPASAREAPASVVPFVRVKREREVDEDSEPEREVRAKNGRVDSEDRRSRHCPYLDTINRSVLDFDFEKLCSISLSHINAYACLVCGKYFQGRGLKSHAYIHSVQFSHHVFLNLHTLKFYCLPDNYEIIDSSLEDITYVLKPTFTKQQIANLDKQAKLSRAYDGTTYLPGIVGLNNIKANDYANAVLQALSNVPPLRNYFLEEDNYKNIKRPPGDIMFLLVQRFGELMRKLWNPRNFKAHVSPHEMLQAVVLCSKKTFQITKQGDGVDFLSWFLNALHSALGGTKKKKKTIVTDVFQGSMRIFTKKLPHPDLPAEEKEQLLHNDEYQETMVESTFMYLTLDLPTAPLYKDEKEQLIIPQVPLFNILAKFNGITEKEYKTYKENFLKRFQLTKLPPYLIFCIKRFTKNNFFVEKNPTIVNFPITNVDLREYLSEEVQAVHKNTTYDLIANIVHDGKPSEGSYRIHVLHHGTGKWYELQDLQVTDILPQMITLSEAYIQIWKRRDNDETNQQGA
Summary of the method: as §1

USP4 = molecular target: T4, USP4 (UniProt Q13107)
T4 sequence (whole entry): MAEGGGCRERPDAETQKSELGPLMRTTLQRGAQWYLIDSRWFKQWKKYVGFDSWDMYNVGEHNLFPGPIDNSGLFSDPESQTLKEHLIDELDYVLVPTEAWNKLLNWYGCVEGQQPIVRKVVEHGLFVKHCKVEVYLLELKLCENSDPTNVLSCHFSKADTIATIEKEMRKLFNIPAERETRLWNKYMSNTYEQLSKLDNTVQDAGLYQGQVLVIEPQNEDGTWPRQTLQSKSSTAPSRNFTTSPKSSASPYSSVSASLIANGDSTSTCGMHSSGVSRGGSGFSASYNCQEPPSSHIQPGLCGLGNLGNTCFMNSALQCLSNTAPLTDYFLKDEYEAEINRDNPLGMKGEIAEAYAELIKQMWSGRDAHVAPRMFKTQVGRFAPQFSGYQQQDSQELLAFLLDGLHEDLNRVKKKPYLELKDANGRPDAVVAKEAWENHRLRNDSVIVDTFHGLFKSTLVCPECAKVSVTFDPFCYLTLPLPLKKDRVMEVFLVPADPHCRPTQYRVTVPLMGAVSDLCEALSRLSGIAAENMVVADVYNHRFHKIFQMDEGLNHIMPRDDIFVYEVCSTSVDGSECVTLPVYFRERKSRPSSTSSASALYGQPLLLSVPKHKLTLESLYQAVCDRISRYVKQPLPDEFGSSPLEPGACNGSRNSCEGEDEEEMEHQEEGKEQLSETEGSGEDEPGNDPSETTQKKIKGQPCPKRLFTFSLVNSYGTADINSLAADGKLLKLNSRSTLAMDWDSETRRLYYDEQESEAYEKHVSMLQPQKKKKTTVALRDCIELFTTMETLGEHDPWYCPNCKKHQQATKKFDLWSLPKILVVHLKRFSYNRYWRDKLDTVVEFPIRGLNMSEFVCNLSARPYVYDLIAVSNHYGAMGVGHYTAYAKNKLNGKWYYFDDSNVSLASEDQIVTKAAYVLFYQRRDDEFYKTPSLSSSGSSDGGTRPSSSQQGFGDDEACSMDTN
Summary of the method: as §1

Measured: log2 ratio of Biotin-Ahx-Ub-VS probe labelling

Chain of USP34 (Q70CQ2 whole entry, the tested form may be a part): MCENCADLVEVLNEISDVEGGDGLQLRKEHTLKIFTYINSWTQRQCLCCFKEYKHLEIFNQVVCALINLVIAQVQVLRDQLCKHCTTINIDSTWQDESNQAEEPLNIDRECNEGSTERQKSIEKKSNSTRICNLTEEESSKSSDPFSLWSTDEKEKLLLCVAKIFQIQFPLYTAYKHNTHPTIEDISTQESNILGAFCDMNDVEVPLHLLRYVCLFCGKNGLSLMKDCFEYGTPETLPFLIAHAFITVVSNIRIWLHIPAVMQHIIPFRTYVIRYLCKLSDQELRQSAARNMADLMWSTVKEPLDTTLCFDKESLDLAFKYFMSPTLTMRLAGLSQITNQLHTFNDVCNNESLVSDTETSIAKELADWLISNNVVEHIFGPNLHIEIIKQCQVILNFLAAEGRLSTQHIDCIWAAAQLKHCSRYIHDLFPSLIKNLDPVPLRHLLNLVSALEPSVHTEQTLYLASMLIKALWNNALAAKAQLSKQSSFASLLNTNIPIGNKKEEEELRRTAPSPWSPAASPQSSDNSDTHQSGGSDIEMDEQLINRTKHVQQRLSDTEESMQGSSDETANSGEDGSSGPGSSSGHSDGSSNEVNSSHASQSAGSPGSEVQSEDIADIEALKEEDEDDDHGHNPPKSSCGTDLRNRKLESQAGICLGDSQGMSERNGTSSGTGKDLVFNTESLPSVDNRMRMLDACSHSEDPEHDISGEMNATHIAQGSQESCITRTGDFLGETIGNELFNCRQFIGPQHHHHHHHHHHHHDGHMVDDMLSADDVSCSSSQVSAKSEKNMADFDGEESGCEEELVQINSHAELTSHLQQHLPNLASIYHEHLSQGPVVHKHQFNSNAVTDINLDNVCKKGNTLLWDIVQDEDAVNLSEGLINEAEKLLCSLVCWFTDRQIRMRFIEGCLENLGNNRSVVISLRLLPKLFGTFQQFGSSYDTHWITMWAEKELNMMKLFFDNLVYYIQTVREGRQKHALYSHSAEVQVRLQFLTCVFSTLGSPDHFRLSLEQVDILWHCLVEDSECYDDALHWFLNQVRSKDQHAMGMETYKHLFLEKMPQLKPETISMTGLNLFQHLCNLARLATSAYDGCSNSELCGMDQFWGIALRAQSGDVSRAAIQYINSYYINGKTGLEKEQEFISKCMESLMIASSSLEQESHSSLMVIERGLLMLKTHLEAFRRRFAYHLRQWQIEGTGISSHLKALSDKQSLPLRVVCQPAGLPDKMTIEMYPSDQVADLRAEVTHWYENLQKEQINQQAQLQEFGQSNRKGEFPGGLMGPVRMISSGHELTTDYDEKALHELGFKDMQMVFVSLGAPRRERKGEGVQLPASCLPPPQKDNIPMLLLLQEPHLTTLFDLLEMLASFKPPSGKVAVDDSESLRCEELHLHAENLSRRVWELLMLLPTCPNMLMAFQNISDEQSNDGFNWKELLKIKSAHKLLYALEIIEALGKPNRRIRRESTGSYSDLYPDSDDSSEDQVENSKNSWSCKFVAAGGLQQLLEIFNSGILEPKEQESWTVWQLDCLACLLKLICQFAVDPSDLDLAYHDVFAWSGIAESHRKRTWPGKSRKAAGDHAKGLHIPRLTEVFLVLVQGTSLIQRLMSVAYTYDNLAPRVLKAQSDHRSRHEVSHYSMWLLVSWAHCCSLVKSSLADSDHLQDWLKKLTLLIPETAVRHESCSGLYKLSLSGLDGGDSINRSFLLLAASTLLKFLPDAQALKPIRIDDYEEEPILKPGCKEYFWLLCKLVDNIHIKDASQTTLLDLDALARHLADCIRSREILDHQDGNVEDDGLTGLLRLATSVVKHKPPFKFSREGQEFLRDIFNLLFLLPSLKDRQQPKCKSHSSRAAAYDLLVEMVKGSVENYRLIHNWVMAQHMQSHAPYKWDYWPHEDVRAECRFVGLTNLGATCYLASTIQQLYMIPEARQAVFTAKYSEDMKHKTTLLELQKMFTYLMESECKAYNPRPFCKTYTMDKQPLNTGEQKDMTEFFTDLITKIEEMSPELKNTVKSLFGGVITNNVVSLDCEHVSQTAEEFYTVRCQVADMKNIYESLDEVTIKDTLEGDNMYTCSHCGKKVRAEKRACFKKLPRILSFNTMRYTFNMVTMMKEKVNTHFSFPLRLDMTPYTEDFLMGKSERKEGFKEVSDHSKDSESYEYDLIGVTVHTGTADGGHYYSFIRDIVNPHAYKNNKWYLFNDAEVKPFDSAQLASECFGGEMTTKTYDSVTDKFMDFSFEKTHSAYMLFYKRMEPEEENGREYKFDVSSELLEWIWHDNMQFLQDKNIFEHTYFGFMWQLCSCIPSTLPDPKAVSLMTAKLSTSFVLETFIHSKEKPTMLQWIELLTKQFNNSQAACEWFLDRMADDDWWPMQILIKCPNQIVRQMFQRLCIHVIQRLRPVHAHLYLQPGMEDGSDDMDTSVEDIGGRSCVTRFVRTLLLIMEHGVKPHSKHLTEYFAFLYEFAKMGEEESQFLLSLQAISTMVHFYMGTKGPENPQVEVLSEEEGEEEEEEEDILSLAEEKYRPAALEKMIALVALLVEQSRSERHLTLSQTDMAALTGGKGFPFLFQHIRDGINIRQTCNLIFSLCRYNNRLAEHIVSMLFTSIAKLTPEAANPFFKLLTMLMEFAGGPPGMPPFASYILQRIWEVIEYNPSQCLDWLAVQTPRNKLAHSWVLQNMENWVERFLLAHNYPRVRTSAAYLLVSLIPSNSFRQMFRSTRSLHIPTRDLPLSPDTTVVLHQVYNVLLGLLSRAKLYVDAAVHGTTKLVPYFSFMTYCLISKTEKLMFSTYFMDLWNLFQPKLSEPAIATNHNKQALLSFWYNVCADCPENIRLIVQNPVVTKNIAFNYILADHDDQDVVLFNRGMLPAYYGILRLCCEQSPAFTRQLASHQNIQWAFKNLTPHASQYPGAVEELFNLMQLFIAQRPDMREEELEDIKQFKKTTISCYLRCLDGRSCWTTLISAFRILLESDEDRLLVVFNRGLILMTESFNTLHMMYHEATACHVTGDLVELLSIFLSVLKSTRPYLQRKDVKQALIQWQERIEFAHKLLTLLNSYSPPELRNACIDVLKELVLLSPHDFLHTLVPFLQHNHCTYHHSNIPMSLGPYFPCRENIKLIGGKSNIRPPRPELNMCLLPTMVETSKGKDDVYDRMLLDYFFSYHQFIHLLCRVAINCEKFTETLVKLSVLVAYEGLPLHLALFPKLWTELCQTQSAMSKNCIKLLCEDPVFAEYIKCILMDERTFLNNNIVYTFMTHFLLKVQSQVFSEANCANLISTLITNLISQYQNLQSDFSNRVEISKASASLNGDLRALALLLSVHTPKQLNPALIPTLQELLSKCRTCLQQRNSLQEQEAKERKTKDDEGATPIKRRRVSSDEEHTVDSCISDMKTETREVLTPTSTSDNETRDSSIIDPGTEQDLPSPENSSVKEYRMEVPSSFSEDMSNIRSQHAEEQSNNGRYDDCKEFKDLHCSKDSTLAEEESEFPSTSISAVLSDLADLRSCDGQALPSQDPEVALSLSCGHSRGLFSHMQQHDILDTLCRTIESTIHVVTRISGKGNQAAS

O=C(CCl)NC1CCC(C(F)(F)F)CC1 (stereo not given)
inactive: USP34 -0.186 | USP36 -0.0199 | USP38 0.115 | USP39 0.207 | USP4 -0.24
